These results are taken from PubChem BioAssay (NCI).

Common to all, as to assay: NCI-60 one-dose screen, 48 h (100 = growth as untreated, 0 = no growth, -100 = all killed)
What all share (details): 10 µM unless noted

In test [1] the test system is HCT-15 colon.
Test [2] concerns HT29 colon.
For test [3], the system named is SNB-75 CNS.
Test [4] concerns SNB-19 CNS.
In test [5] the test system is U251 CNS.
For test [6], the system named is PC-3 prostate.
In test [7] the test system is SK-MEL-5 melanoma.
Test [8] concerns UACC-62 melanoma.
Test [9] relates to LOX IMVI melanoma.
Test [10] concerns SK-MEL-28 melanoma.
Test [11] relates to EKVX NSCLC.
For test [12], the system named is SN12C renal.
Test [13] concerns UO-31 renal.
Test [14] deals with TK-10 renal.
In test [15] the test system is ACHN renal.
Test [16] relates to CAKI-1 renal.
The test system of test [17] is A498 renal.
Test [18] concerns CCRF-CEM leukemia.
In test [19] the test system is MOLT-4 leukemia.

SMILES strings stand for the structures. Compounds without any hit were thinned out: in the full panel of roughly 83,000, 20% have a hit.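 A percent growth of 40 corresponds to 60% growth inhibition; 0 means no net growth; -100 means all cells died. Active threshold: below 10.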 Values without a mark were called inactive. Calls of active or inactive are those of the source.

With `N#Cc1c(-c2ccc(Cl)cc2)csc1NC(=O)Nc1cccc(C(F)(F)F)c1`, the growth in [1] is 11.7%; in test [2], 13%; in test [3] it was 29.3%; in test [4], 12.1%; in test [5], 6.02% (active); in test [6], 11.1%. The growth is 22.4% in [7]; 12.5% in test [8]; 5.9% (active) in test [9]; 14.3% in test [10]; 17.3% in test [11]; -17.2% (active) in [12]. The growth in test [13] is -2.89% (active); in [14] it was 20.1%; in [15], 1.09% (active); in [16] it was 27.8%; in test [17], 13.8%; in [18] it was 14.1%. The growth in [19] was 7.5% (active).

Take `O=C(NC[C@H](O)CO)c1ccncc1Nc1ccc(I)cc1F`: the growth was 43.9% in test [1]; 8.1% (active) in test [2]; 73.4% in test [3]; 51.5% in test [4]; 55.3% in test [5]; 86.4% in [6]. Moreover, the growth is 44.5% in test [7]; -7.65% (active) in test [8]; 25.2% in [9]; -12.7% (active) in test [10]; 45.1% in [11]; 60.3% in [12]. In addition, the growth in test [13] was 35.1%; in [14] it was 40.5%; in [15], 41.4%; in test [16] it was 32.7%; in test [17], -21.9% (active); in test [18], 102%. Also, in [19], the growth was 90.3%.

As to `CCN1CCN(CCCN(C[C@H]2Cc3ccccc3CN2)[C@H]2CCCc3cccnc32)CC1`, the growth in [1] is 72.5%; in test [2], 75.2%; in test [3], 84.8%; in [4] it was 84.9%; in test [5], 79.2%; in [6] it was 77.3%. Further, the growth was 97.7% in test [7]; 106% in test [8]; 74.3% in [9]; 108% in test [10]; 84% in [11]; 83.8% in test [12]. For the same compound, the growth in test [13] is 53.2%; in [14] it was 85.6%; in test [15], 87.6%; in test [16], 74.4%; in [17] it was 86.6%; in test [18], 79.6%. Besides, the growth in [19] was 69.8%.

Consider `COc1ccc(Nc2ncccc2NC(=O)c2cn(Cc3cccc(Oc4ccccc4)c3)nn2)cc1`, for which the growth was 78.3% in [1]; 101% in test [2]; 83.8% in test [3]; 95.3% in [4]; 89.8% in [5]; 69.8% in [6]. Further, the growth is 76.2% in test [7]; 67% in test [8]; 86.6% in test [9]; 102% in test [10]; 86.6% in [11]; 92.3% in [12]. The growth in test [13] was 63.7%; in test [14] it was 99.6%; in test [15], 99.5%; in [16], 87.3%; in [17] it was 81.5%; in [18], 91.4%. In addition, the growth in test [19] was 65.3%.

`CNC(=O)c1ccc(Nc2ncc(C(F)(F)F)c(NCc3nccnc3N(C)S(C)(=O)=O)n2)cc1`: the growth in test [1] was 1.88% (active); in test [2] it was -11.9% (active); in test [3] it was -44.7% (active); in test [4], 7.45% (active); in [5] it was 1.49% (active); in test [6] it was 10.5%. Besides, the growth in test [7] was -49.5% (active); in test [8] it was -70% (active); in [9], 0.319% (active); in test [10], 1.14% (active); in test [11], -4.53% (active); in test [12] it was 5.6% (active). In addition, the growth is -6.92% (active) in test [13]; -21.5% (active) in [14]; 3.54% (active) in test [15]; 0.765% (active) in test [16]; -42.2% (active) in test [17]; 4.49% (active) in test [18]. Also, in test [19], the growth was -9.42% (active).

As to `O=[N+]([O-])c1cc(Br)cc2c1[nH]c1ccc(Br)cc12`, the growth in test [1] is 81.8%; in [2] it was 58.8%; in test [3] it was 19.9%; in test [4], 81.1%; in [5], 58.4%; in [6] it was 60%. The growth in [7] was 88.1%; in test [8], 67.7%; in test [9], 38%; in test [10] it was 89.8%; in test [11], 60.2%; in [12] it was 82.7%. Further, the growth in test [13] is 25.5%; in test [14], 52.8%; in test [15] it was 32.9%; in test [16] it was 51.4%; in test [17], 76.2%; in test [18], 65.2%. In [19], the growth is 77.1%.

Turning to `C[C@@H](Oc1cc(C(=O)Nc2ccc(C(=O)N3CCN(C)CC3)cc2)nnc1N)c1c(Cl)ccc(F)c1Cl`, the growth in test [1] was 46.9%; in test [2], 9.76% (active); in [3] it was 71.2%; in test [4], 75.7%; in test [5], 52.1%; in [6], 52.4%. The growth in test [7] is 36.8%; in [8], 62%; in test [9], 33.2%; in test [10] it was 70.9%; in test [11] it was 72.5%; in test [12] it was 64.5%. The growth is 48.4% in [13]; 79.4% in test [14]; 91.8% in test [15]; 75.5% in test [16]; 65% in test [17]; 55.9% in [18]. In [19], the growth is 34.8%.

Take `C=CC(=O)N1CCC[C@H](n2c(=O)n(-c3ccc(Oc4ccccc4)cc3)c3c(N)ncnc32)C1`: the growth in test [1] was 98.3%; in [2], 68.9%; in test [3], 113%; in test [4], 79.1%; in test [5] it was 89.2%; in [6], 87.9%. Moreover, the growth in test [7] is 94.1%; in test [8], 81.2%; in test [9] it was 72.4%; in test [10], 113%; in test [11], 57.4%; in test [12], 71%. In addition, the growth in test [13] is 50.5%; in test [14] it was 27.6%; in test [15], 41.2%; in test [16], 69.1%; in [17] it was 81.2%; in test [18], 82.3%. Besides, in test [19], the growth was 68.5%.
